The structures appear in SMILES notation. For part of these data: Measured potencies and affinities stand elsewhere. The source made the active and inactive calls. Unless noted, no rule for the calls is given here.

Test [1] in a line: antimalarial activity against Dd2 strain (AID 2302;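 active = growth inhibition above 50% at the single 2 µM test dose, taken to imply half-maximal potency below 2 µM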;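 also: 0% = DMSO untreated growth and 100% = chloroquine plus artemisinin killed control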). Conditions: P. falciparum Dd2 in RBCs, LDH growth readout, 72 h; at 2 µM; active compounds read high.
Test [2] is described as follows: HepG2 cytotoxicity, primary screen, cytotoxicity control for P. falciparum antimalarial project, cell-based, ATP luminescence (AID 2303;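 active = inhibition above 50%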;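 also: 0% = DMSO wells and 100% = digitonin-killed cells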). Conditions: HepG2 viability, 24-48 h, at 10 µM, active compounds read high.
Test [3] deals with L-lactate dehydrogenase (Plasmodium falciparum (isolate CDC / Honduras)) (UniProt Q27743). Briefly: PfLDH activity inhibition – cell lysate, 3D7 strain, counter-screen for P. falciparum growth inhibition project (AID 2304).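 Also: 0% = vehicle and 100% = reference inhibitor.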 As to conditions: P. falciparum 3D7 crude extract, LDH APAD/NBT absorbance; at 2 µM; active compounds read high.
Chain of L-lactate dehydrogenase (Plasmodium falciparum (isolate CDC / Honduras)) (Q27743 whole entry, looked up): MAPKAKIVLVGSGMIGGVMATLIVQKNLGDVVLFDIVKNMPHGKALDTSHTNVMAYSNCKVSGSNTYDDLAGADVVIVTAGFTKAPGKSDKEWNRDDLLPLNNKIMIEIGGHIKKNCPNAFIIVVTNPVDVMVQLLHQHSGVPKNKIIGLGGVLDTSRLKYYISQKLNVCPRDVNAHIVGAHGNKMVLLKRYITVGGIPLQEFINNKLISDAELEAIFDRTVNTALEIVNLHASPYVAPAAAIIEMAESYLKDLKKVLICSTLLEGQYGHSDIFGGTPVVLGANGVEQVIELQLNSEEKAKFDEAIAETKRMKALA
Test [4] is described as follows: inhibition of 3D7 malaria parasite growth – strain 3D7 (AID 2306).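 Also: 0% = DMSO wells and 100% = chloroquine plus artemisinin control wells.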 As to conditions: P. falciparum 3D7 erythrocytic growth, LDH absorbance, 72 h; at 2 µM; active compounds read high.
The target of test [5] is Calcium-dependent protein kinase 1 (Plasmodium falciparum (isolate 3D7)) (UniProt P62344). Briefly: PfCDPK1 kinase inhibitors, biochemical, TCAMS library (AID 1159585; cut-off not given, nearly all actives have IC50 up to about 0.98 µM;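 also: inhibitors leave more ATP so luminescence rises with inhibition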). Conditions: recombinant PfCDPK1, Kinase-Glo ATP depletion luminescence. In general terms: In Kinase-Glo more light means more ATP remaining.
Chain of Calcium-dependent protein kinase 1 (Plasmodium falciparum (isolate 3D7)) (P62344 whole entry, looked up): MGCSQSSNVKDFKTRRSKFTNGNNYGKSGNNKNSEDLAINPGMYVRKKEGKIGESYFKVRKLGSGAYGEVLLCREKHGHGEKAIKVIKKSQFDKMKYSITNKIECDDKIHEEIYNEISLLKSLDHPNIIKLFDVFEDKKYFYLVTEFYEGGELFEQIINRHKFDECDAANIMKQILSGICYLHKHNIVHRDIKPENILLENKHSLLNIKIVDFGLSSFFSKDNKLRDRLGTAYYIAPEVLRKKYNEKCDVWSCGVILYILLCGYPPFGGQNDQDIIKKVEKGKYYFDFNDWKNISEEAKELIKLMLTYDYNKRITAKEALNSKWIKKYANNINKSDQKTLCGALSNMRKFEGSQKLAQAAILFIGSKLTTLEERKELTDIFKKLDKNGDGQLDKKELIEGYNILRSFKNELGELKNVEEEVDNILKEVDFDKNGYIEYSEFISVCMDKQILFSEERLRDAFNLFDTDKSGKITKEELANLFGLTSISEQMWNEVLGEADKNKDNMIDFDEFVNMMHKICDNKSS
Test [6] has as its target Plasmodium falciparum protein kinase 6 (PK6, PF3D7_1337100) (UniProt Q8IDW1). Briefly: PfPK6 kinase inhibitors, biochemical, TCAMS library (AID 1159586). As to conditions: recombinant PfPK6, Kinase-Glo ATP depletion luminescence.
Test [7] concerns the target Protein kinase 7 (PK7), Plasmodium falciparum 3D7 (PF3D7_0213400) (UniProt Q7YTF7). Kind of test: inhibition of Plasmodium PK7 catalytic activity – biochemical, TCAMS antimalarial set, Kinase-Glo luminescence (AID 1159587). As to conditions: recombinant PfPK7, Kinase-Glo ATP depletion luminescence.
The target of test [8] is Calcium-dependent protein kinase 4 (Plasmodium falciparum (isolate 3D7)) (UniProt Q8IBS5). Briefly: PfCDPK4 kinase inhibitors, biochemical, TCAMS library (AID 1159588; cut-off not given, nearly all actives have IC50 up to about 0.91 µM). Conditions: recombinant PfCDPK4, Kinase-Glo ATP depletion luminescence.
Chain of Calcium-dependent protein kinase 4 (Plasmodium falciparum (isolate 3D7)) (Q8IBS5 whole entry, looked up): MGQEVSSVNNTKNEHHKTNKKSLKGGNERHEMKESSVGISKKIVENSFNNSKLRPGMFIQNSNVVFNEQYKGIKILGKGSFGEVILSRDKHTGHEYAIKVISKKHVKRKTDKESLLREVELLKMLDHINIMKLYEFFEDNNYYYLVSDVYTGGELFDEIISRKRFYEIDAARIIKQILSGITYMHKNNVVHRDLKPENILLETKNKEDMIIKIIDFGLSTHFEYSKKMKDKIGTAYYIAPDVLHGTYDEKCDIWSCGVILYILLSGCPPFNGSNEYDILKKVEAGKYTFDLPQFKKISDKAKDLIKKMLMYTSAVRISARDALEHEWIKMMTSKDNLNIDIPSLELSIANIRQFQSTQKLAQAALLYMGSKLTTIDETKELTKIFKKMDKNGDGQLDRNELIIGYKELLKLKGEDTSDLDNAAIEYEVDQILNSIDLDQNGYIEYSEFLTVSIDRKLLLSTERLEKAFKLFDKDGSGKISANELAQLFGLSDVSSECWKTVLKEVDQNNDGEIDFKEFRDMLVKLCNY

Chain of Plasmodium falciparum protein kinase 6 (PK6, PF3D7_1337100) (Q8IDW1 1-305): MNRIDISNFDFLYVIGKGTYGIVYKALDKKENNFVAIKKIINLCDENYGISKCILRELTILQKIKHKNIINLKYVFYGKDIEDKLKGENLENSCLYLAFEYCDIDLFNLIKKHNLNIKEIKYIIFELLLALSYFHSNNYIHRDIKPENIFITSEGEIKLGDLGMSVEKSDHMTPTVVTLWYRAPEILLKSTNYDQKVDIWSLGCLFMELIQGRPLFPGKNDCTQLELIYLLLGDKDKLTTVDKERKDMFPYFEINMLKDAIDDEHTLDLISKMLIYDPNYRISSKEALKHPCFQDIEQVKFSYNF
Chain of Protein kinase 7 (PK7), Plasmodium falciparum 3D7 (PF3D7_0213400) (Q7YTF7 1-343): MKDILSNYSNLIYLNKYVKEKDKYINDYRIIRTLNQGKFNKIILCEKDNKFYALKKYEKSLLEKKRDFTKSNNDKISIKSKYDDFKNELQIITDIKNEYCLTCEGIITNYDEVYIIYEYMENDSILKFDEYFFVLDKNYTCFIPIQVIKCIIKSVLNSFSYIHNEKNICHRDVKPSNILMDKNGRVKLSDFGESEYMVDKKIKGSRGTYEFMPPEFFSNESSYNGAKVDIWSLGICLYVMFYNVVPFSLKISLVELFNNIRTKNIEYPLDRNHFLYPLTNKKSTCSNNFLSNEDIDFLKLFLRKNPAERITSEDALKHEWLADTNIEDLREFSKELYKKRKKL

On to `Cc1cc(CN2CCC(N3CC(c4ccccc4)(c4ccccc4)OC3=O)C2)ccc1O` (centres undefined), for which the growth inhibition in test [1] is 68% (active); in test [4], 96% (active). The inhibition in test [2] was -3% (inactive); in test [3], 1% (inactive). Moreover, the result in test [5], in test [6], in test [7] and in test [8] was inactive.
For `Cc1ccc(Cn2c(N3CCC(C(=O)NCc4ccccn4)CC3)nc3ccccc32)cc1`, the growth inhibition is 99% (active) in test [1] and 100% (active) in test [4]. Also, the inhibition in test [2] is -8% (inactive); in test [3], 8% (inactive). Also, the result in test [5], in test [6], in test [7] and in test [8] was inactive.
`CN1CCN(c2cccc(Nc3nccc(NCC(O)c4ccccc4)n3)c2)CC1` (centres undefined): the growth inhibition in test [1] is 4% (inactive); in test [4] it was 101% (active). The inhibition is 30% (inactive) in test [2] and -2% (inactive) in test [3]. Besides, the result in test [5], in test [6], in test [7] and in test [8] was inactive.
On to `COc1cc(NC(=O)c2sc(-c3ccc(Cl)cc3)cc2NC(=O)c2ccncc2)ccc1OCCN1CCCC1`, for which the growth inhibition in test [1] and in test [4] was 100% (active) each time. For the same compound, the inhibition in test [2] is 100% (active); in test [3], 3% (inactive). In addition, the outcome in test [5], in test [6], in test [7] and in test [8] was inactive.
`Cc1cccc2[nH]c(-c3ccc(-c4cccc(NC(=O)c5cncn5C)c4)s3)nc12`: the growth inhibition in test [1] is 16% (inactive); in test [4], 103% (active). Moreover, the inhibition in test [2] is 13% (inactive); in test [3], -5% (inactive). Also, the outcome in test [5], in test [6], in test [7] and in test [8] was inactive.
Consider `Cc1ccc(C(=O)Nc2cc(S(=O)(=O)N3CCCC3)ccc2OCC(F)(F)F)cc1`, for which the growth inhibition in test [1] is 3% (inactive); in test [4] it was 93% (active). Further, the results for the inhibition in test [2] and in test [3] were -2% (inactive) and 3% (inactive), respectively. Moreover, the result in test [5], in test [6], in test [7] and in test [8] was inactive.
For `CCCc1ccc(C(=O)N2[C@@H](c3nccs3)[C@@H](C(N)=O)C[C@@]2(CC(C)C)C(=O)O)cc1`, the growth inhibition in test [1] is 80% (active); in test [4] it was 94% (active). Besides, the inhibition was 16% (inactive) in test [2] and 1% (inactive) in test [3]. Also, the outcome in test [5], in test [6], in test [7] and in test [8] was inactive.
Regarding `O=C(Nc1cccc(C(F)(F)F)c1)Nc1nc2ccc([N+](=O)[O-])cc2s1`, the growth inhibition was 76% (active) in test [1] and 102% (active) in test [4]. The inhibition in test [2] is 81% (active); in test [3] it was 0% (inactive). Besides, the outcome in test [5], in test [6], in test [7] and in test [8] was inactive.
With `CCc1cn2c3c(cc(C(=O)N[C@@H](Cc4ccccc4)[C@H](O)CNC4CCCCC4)cc13)N(CC)S(=O)(=O)CC2`, the growth inhibition in test [1] and in test [4] was 98% (active) throughout. The inhibition was 8% (inactive) in test [2] and -5% (inactive) in test [3]. The outcome in test [5], in test [6], in test [7] and in test [8] was inactive.
For `COc1ccc2nccc(NN=Cc3ccccc3)c2c1`, the growth inhibition in test [1] is 99% (active); in test [4], 101% (active). Besides, the inhibition in test [2] was -2% (inactive); in test [3], -1% (inactive). Further, the result in test [5], in test [6], in test [7] and in test [8] was inactive.
With `CN(C)Cc1cccc(CNC(=O)c2sccc2OCc2ccc(Cl)cc2)c1`, the growth inhibition in test [1] is 88% (active); in test [4], 90% (active). The results for the inhibition in test [2] and in test [3] were 7% (inactive) and -6% (inactive), respectively. Further, the outcome in test [5], in test [6], in test [7] and in test [8] was inactive.
Take `O=C(Nc1cccc(CN2CCCN(Cc3ccc(O)cc3)CC2)c1)c1cc(F)cc(F)c1`: the growth inhibition in test [1] was 13% (inactive); in test [4], 100% (active). The inhibition in test [2] was 15% (inactive); in test [3] it was 0% (inactive). The result in test [5], in test [6], in test [7] and in test [8] was inactive.
With `COc1ccc(NC(=O)C=Cc2ccc(Oc3ccccc3Cl)c([N+](=O)[O-])c2)cc1OCCN(C(C)C)C(C)C`, the figures for the growth inhibition in test [1] and in test [4] were 97% (active) and 99% (active), respectively. In addition, the results for the inhibition in test [2] and in test [3] were 31% (inactive) and 2% (inactive), respectively. Moreover, the result in test [5], in test [6], in test [7] and in test [8] was inactive.
Take `CC1(C)N=C(N)N=C(N)N1OCCCOc1ccc([N+](=O)[O-])cc1`: the growth inhibition in test [1] was 80% (active); in test [4], 94% (active). Also, the values for the inhibition in test [2] and in test [3] were 68% (active) and 0% (inactive), respectively. Besides, the outcome in test [5], in test [6], in test [7] and in test [8] was inactive.
For the compound `Cc1cc(-c2nc3ccc(C(=N)N)cc3[nH]2)c(C)cc1-c1nc2ccc(C(=N)N)cc2[nH]1`, the figures for the growth inhibition in test [1] and in test [4] were 97% (active) and 96% (active), respectively. The inhibition in test [2] is 0% (inactive); in test [3] it was -1% (inactive). Moreover, the outcome in test [5], in test [6], in test [7] and in test [8] was inactive.
On to `Fc1ccc(CNc2ncc(-c3ccsc3)c(-c3nccs3)n2)cc1`, for which the growth inhibition was 77% (active) in test [1] and 94% (active) in test [4]. The results for the inhibition in test [2] and in test [3] were 7% (inactive) and -2% (inactive), respectively. In addition, the outcome in test [5], in test [6], in test [7] and in test [8] was inactive.
For `Cc1noc(-c2ccc3c(c2)CCN(CCC2CCC(NC(=O)/C=C/c4cccc(Cl)c4)CC2)CC3)n1` (centres undefined), the results for the growth inhibition in test [1] and in test [4] were 24% (inactive) and 86% (active), respectively. The inhibition is 37% (inactive) in test [2] and 4% (inactive) in test [3]. Besides, the result in test [5], in test [6], in test [7] and in test [8] was inactive.
On to `COc1ccc2ncc(F)c(CCN3CC[C@@H](CNCc4cc(C)c5c(c4)OCCO5)C3)c2n1`, for which the growth inhibition was 44% (inactive) in test [1] and 98% (active) in test [4]. Besides, the inhibition in test [2] was 22% (inactive); in test [3], 0% (inactive). Further, the result in test [5], in test [6], in test [7] and in test [8] was inactive.

One may read the inhibition as the relative decrease from the control value, in per cent.

Source of the values: PubChem BioAssay.
